# Compounds with a hit are over-represented: about 2.8% of the library has one in this group of screens.
# Fam108B counter: mouse Fam108B serine hydrolase inhibitors, primary screen, counter-screen for RBBP9 inhibitor project, biochemical, fluorescence polarization; inhibition, % at 9.51 µM; recombinant Fam108B, FP-Rh probe fluorescence polarization; hit rate 0.33% among 300,000;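 active = inhibition above the screen mean inhibition plus 3 SD, computed separately per campaign, cut at about 18% in these data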;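 also: inhibitors lower polarization as less probe binds the enzyme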
# pPAFAH inh: pPAFAH enzyme inhibitors, primary screen, biochemical, fluorescence polarization, human. Platelet-activating factor acetylhydrolase (Homo sapiens), Q13093. recombinant pPAFAH, FP-rhodamine probe fluorescence polarization. inhibition, % at 3.39 µM. hit rate 1.5% among 330,000;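 active = inhibition above the mean inhibition across the screen plus 3 SD, cut at about 25% in these data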;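 also: inhibitors block binding of the rhodamine activity-based probe so polarization drops; 0% = enzyme with DMSO and 100% = wells lacking pPAFAH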
# PAFAH2 inh: PAFAH2 enzyme inhibitors, primary screen, biochemical, fluorescence polarization, human; Platelet-activating factor acetylhydrolase 2, cytoplasmic (Homo sapiens), Q99487; recombinant PAFAH2, FP-rhodamine activity probe; inhibition, % at 3.39 µM; hit rate 0.99% among 340,000; AID 492956, 2010;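 active = inhibition above the mean over all tested compounds plus 3 SD, cut at about 30% in these data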;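 also: inhibitors block probe labeling of enzyme so polarization drops; 0% = enzyme with DMSO and 100% = wells lacking PAFAH2 protein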
# PME-1 primary: PME-1 inhibitors via competitive probe labeling, primary screen, biochemical, fluorescence polarization, FP-Rh probe, HTS | Protein phosphatase methylesterase 1 (Homo sapiens), Q9Y570 | recombinant PME-1 | inhibition, % at 5.9 µM | hit rate 0.53% among 320,000;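 active = inhibition above the campaign mean of all compounds plus 3 SD, cut at about 26% in these data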;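 also: competitive labeling of PME-1 active site by serine hydrolase directed probe; 0% = PME-1 with DMSO and 100% = wells lacking PME-1 enzyme; inhibitors block probe labeling so polarization falls and inhibition rises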
# Target sequence (Q9Y570 whole entry, looked up): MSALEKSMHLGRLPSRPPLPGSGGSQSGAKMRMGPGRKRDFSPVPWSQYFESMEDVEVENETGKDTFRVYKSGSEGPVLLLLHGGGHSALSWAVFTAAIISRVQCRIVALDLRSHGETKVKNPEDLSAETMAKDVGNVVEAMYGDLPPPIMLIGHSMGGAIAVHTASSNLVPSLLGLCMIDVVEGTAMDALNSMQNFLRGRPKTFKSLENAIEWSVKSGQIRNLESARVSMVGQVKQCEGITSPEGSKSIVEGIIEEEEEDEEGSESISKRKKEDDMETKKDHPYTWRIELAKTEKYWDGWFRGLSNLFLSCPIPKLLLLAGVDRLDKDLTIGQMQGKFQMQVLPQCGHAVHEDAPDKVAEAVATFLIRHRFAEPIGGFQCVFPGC
# PAFAH1B3 FP inh: PAFAH1B3 enzyme inhibitors, primary screen, biochemical, fluorescence polarization, human; hit rate 0.28% among 340,000; recombinant PAFAH1B3, FP-rhodamine probe; inhibition, % at 3.39 µM; AID 492972, 2010; Platelet-activating factor acetylhydrolase IB subunit alpha1 (Homo sapiens), Q15102;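 active = inhibition above the screen-wide average of all tested compounds plus 3 SD, cut at about 25% in these data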;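 also: 0% = enzyme with DMSO only and 100% = wells lacking PAFAH1B3 protein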
# Target sequence (Q15102 whole entry, looked up): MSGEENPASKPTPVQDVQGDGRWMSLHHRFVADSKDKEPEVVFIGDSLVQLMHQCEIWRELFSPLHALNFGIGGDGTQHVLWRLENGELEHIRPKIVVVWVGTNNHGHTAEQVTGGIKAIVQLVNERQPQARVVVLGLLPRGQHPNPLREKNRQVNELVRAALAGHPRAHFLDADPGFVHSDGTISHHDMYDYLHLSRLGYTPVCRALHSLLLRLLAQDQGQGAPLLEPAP
# PAFAH1B2 FP inh: PAFAH1B2 enzyme inhibitors, primary screen, biochemical, fluorescence polarization, human | Platelet-activating factor acetylhydrolase IB subunit alpha2 (Homo sapiens), P68402 | recombinant PAFAH1B2, FP-rhodamine activity probe | inhibition, % at 3.39 µM | hit rate 1.2% among 340,000;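 active = inhibition above the mean of all tested compounds plus 3 SD, cut at about 24% in these data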;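 also: 0% = enzyme with DMSO and 100% = wells lacking PAFAH1B2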
# Active calls of the source: *; / = no result given.
SMILES,Fam108B counter,pPAFAH inh,PAFAH2 inh,PME-1 primary,PAFAH1B3 FP inh,PAFAH1B2 FP inh
Cc1cc(C(=O)N/N=C2\CCCC(=O)C2)c(C)n1-c1ccccc1,-1.7,28.0*,-3.6,0.3,6.9,-1.6
Cc1ccc(C2SCCN2C(=O)c2ccc([N+](=O)[O-])cc2)cc1 (stereo not drawn),-3.5,1.1,-6.0,1.1,3.0,24.5*
O=C(COC(=O)Cc1ccsc1)Nc1ccc(Cl)cn1,/,27.8*,3.4,0.8,5.5,2.1
C=C1C(=O)[C@@]23[C@H](O)C[C@@H]4C(C)(C)CC[C@H](O)[C@]4(C)[C@@H]2C[C@H](O)[C@@H]1[C@H]3O,3.9,2.1,-1.9,1.2,-5.0,80.5*
Cc1ccc(CS(=O)(=O)CCC(=O)NCc2ccccc2Cl)cc1,1.2,29.4*,-5.5,-13.2,5.6,7.9
COC(=O)Cc1c(O)ccn(Cc2ccc(Cl)c(Cl)c2)c1=O,-3.4,4.8,6.7,3.0,13.9,28.2*
CC(NS(=O)(=O)c1ccc2c(c1)OCCO2)c1ccccc1 (stereo not drawn),-1.3,8.4,6.4,2.6,5.7,27.1*
CC1CC2C(C(O)CC3(C)C2CCC3(O)C(=O)CO)C2(C)C=CC(=O)C=C12 (stereo not drawn),/,/,12.3,/,7.7,3.2
COc1ccc(/C(C)=N/NC(=O)Cc2ccc(Cl)cc2)cc1,-7.0,-2.7,-4.4,-2.3,4.2,-2.2
Cc1ccc(S(=O)(=O)N2CCN(C(=O)[C@H](Cc3ccccc3)NC(=O)c3ccco3)CC2)cc1C,/,-2.3,-3.8,5.7,1.6,9.0
Cn1ccnc1C(=O)c1cc(SCC(=O)NCc2ccccc2)nc2ccccc12,-2.1,-1.2,-1.4,1.1,5.1,2.2
Cc1cccc(-n2cc(-c3ccccc3)c3c(=O)[nH]cnc32)c1,-2.1,29.9*,4.3,-0.1,7.1,-4.0
CCOC(=O)c1ccc(NC(=S)NNC(=O)c2cc(-c3cccnc3)nc3ccccc23)cc1,5.0,29.6*,1.1,7.6,15.8,9.8
COc1ccccc1CN(C)CC(=O)NC(=O)NC1CCCCC1,/,33.6*,-0.3,5.2,-1.6,0.2
O=C1NC(=O)/C(=C/c2ccccc2OCc2ccccc2)S1,-8.9,2.6,4.7,-9.9,9.8,16.4
O=c1c(Cc2ccc(Cl)cc2)c(O)ccn1Cc1cccc(Cl)c1,-3.7,3.5,3.2,7.1,6.0,12.4
CCN(CC)c1ccc(NC(=O)COC(=O)c2cccs2)cc1,0.1,12.3,25.8,4.9,8.9,6.0
Cc1ccc(C)c(S(=O)(=O)N2CCN(C(=O)CCNS(=O)(=O)c3ccc(C)c(C)c3)CC2)c1,1.5,27.1*,5.5,12.8,6.0,3.1
CCC(CC)NC(=O)c1cc(S(=O)(=O)N2CCCCC2)ccc1N1CCOCC1,/,6.7,2.3,4.4,11.1,4.3
CCc1ccccc1NC(=S)N1CCN(c2cccc(OC)c2)CC1,-3.2,1.8,4.1,3.8,9.5,4.7
Cc1ccc(-c2cc3ccccc3nc2N2CCOCC2)cc1,-2.2,26.3*,/,0.6,/,/
Cc1cccc(NC(=S)NNC(=O)c2csc3c2CCC(C)C3)c1 (stereo not drawn),7.4,27.2*,16.8,6.0,19.9,9.2
O=C1CC(N2CCN(S(=O)(=O)c3ccccc3F)CC2)C(=O)N1c1ccc(F)cc1F (stereo not drawn),/,1.9,4.7,/,5.2,9.4
COc1cc2c(cc1OC)C(C1C(=O)CC(C)(C)CC1=O)N(C(=O)CCl)CC2 (stereo not drawn),1.5,-0.1,-5.5,-11.4,-2.7,-6.1
CC(Sc1ccc(Cl)cc1)C(=O)NNC(=O)c1ccccc1O (stereo not drawn),4.0,9.6,25.2,3.6,1.8,28.1*
SMILES,Fam108B counter,pPAFAH inh,PAFAH2 inh,PME-1 primary,PAFAH1B3 FP inh,PAFAH1B2 FP inh
O=C(COc1ccccc1Cl)Nc1ccccc1C(=O)N1CCCCC1,0.6,-2.1,1.6,1.9,3.3,3.6
O=C(N=Nc1c(O)[nH]c2ccc([N+](=O)[O-])cc12)c1ccccc1Cl,-1.9,2.5,11.6,-4.5,3.8,5.9
CC(=O)c1ccc(C(=O)N2CCC(n3nccc3NC(=O)C3CC3)CC2)cc1,-2.3,2.3,4.5,4.6,10.0,-2.7
N#CCC(=O)Nc1ccc(C(=O)OCC(=O)Nc2ccc3ccccc3c2)cc1,/,32.6*,-1.8,-53.5,-31.3,-25.6
O=c1[nH]c(Nc2ccccc2Cl)cc2ccccc12,2.2,8.9,7.6,10.1,14.6,5.9
Brc1ccc(CSc2nnc(-c3cnccn3)n2Cc2ccco2)cc1,4.7,7.5,-1.9,5.5,1.2,29.8*
O=C(COC(=O)c1cc(-c2ccco2)nc2ccccc12)NCc1ccccc1,1.6,34.2*,4.1,3.6,0.8,-2.5
CC(=O)Nc1c(-c2cc(=O)oc3cc(C)ccc23)oc2ccccc12,/,/,4.8,/,6.4,2.9
Cc1ccc(C)c(S(=O)(=O)N2CCN(C(=O)/C=C/c3ccco3)CC2)c1,/,29.9*,4.4,11.8,9.5,0.3
CC1CN(C)CCC1OC(=O)c1ccccc1 (stereo not drawn),/,/,-2.6,/,3.6,-2.5
CC(OC(=O)C1CC1C)C(=O)Nc1ccc(Cl)cn1 (stereo not drawn),/,/,-2.3,/,-5.8,0.1
COCCCNC(=O)C(=O)NC1CCCCC1C (stereo not drawn),2.9,25.9*,6.5,-5.1,13.0,4.2
O=S(=O)(c1ccccc1)c1cc(O)ccc1O,-2.5,1.6,2.8,-10.0,2.5,1.4
CCOc1ccc(NC(=S)NNc2ccnc3cc(Cl)ccc23)cc1,5.2,4.9,-3.4,38.4*,6.9,-0.6
CC(CNC(=O)CN1C(=O)NC2(CCOc3ccccc32)C1=O)c1ccccc1 (stereo not drawn),/,-3.8,-5.6,-0.2,4.2,28.2*
COC(=O)c1c(NC(=O)CCl)sc(C(=O)N2CCOCC2)c1C,-0.8,2.5,-4.2,-3.9,11.3,1.9
COC(CN(C)C(=O)C1CCC(CNS(=O)(=O)c2ccc(C)cc2)CC1)OC (stereo not drawn),2.3,24.6*,-1.2,8.9,-0.7,5.8
COc1ccccc1-c1ccc(/C=C2\C=CC(=O)O2)o1,0.3,25.6*,/,5.0,/,/
N/C(=N\OC(=O)Cc1ccccc1)c1cccc(Br)c1,5.0,0.2,5.2,-7.1,7.4,29.5*
CC1(c2nnc(-c3cccc(Cl)c3)o2)CC(c2ccccc2)=NO1 (stereo not drawn),3.8,1.9,2.1,5.7,2.5,-5.4

# Assay outcomes from PubChem.
